Only a selection was taken, and hits are over-represented in it overall.
Pf Dd2 growth – Plasmodium falciparum Dd2 growth inhibition; Potency, µM (series often up to 28.9 µM), actives largely listed as inhibitors; P. falciparum Dd2 growth, SYBR Green, 72 h; 120,000 compounds, 4.3% hits; active = well fitted inhibition curve with a large enough effect; also: nearly all actives have a fitted effect of over 65% in size
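Infected erythrocytes (Dd2, 0.3% parasitemia, 2.5% hematocrit final) are added to compound in RPMI-1640/Albumax II medium, grown 72 h at 37C in low oxygen, then lysed with saponin/Triton-X containing SYBR Green and read by fluorescence.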
Numbers stand for hits; [ ] = dose if it differs, or a comment.

What do the screens show for `CSc1ccc(/C=C/c2nc3ccccc3c(=O)n2-c2cccc(Cl)c2C)cc1`?
Pf Dd2 growth: inactive

How did C#C[C@H]1CN2CC[C@H]1C[C@@H]2COC(=O)Nc1ccc(Br)cc1 do in these assays?
Pf Dd2 growth: inactive

Results for CCCCC1C=CCN1S(=O)(=O)c1cccc(C(=O)NCC(F)(F)F)c1 (stereo not drawn) ?
Pf Dd2 growth: inactive

Results for Cc1ccc(CN2CCC(CNC(=O)Nc3ccccc3F)CC2)cc1 ?
Pf Dd2 growth: inactive

Results for Cc1ccc(-n2c(SCC(N)=O)nc3c([nH]c4ccccc43)c2=O)cc1 ?
Pf Dd2 growth: inactive

What do the screens show for `COc1ccc(-c2oc3ncn4nc(COc5c(C)cccc5C)nc4c3c2-c2ccc(OC)cc2)cc1`?
Pf Dd2 growth: 11µM

How did Fc1ccc(CN2Cc3[nH]cnc3C[C@H]2c2nc(-c3ccc(F)c(Cl)c3)no2)cc1 do in these assays?
Pf Dd2 growth: 11.2µM

Results for Cc1ccccc1-n1c(/C=C/c2ccccc2F)nc2ccccc2c1=O ?
Pf Dd2 growth: 10µM

Results for Fc1ccc(-c2cnc([C@@H]3COCCN3Cc3ncc[nH]3)[nH]2)cc1 ?
Pf Dd2 growth: inactive

What do the screens show for `O=C(NC1CC1)c1ccc(CC2CCN(C(=O)c3ccc4ccccc4n3)CC2)cc1`?
Pf Dd2 growth: 2µM

How did COCCc1noc(-c2nnn3c2COC(c2ccc(F)cc2)C3)n1 (stereo not drawn) do in these assays?
Pf Dd2 growth: inactive

What do the screens show for `Fc1ccc(-c2noc3ncnc(NCCCN4CCN(c5ccccc5)CC4)c23)cc1`?
Pf Dd2 growth: inactive

Results for CCOc1ccc(CN(CCc2ccc3c(c2)OCO3)Cc2cc(OC)ccc2O)cc1 ?
Pf Dd2 growth: 0.708µM

What do the screens show for `Cc1ccc(-n2ncc(C(=O)N3CCC(c4ccccc4)C3)c2C2CCN(C(=O)OC(C)(C)C)CC2)cc1` (stereo not drawn)?
Pf Dd2 growth: 11.2µM

What do the screens show for `Cc1ccc(CN2CCC(CNC(=O)Nc3ccc(Cl)cc3)C2)cc1` (stereo not drawn)?
Pf Dd2 growth: inactive

What do the screens show for `COCC1(c2nc(C3CCOCC3)nn2C(C)(C)C)CC1`?
Pf Dd2 growth: inactive

How did CN(CC1CCOCC1)C(=O)Nc1cc(F)ccc1F do in these assays?
Pf Dd2 growth: inactive

How did CN(CCO)c1ccc(C(=O)N2CCC(Oc3cccnc3)CC2)cn1 do in these assays?
Pf Dd2 growth: inactive

Results for CCNC(=O)c1ccc(CC2CCN(C(C)=O)CC2)cc1 ?
Pf Dd2 growth: inactive

How did CN1C(=O)Cc2cc(S(=O)(=O)Nc3cccn4nc(C5CC5)nc34)ccc21 do in these assays?
Pf Dd2 growth: inactive

What do the screens show for `O=C(C1CCCCC1)N1[C@H]2CC[C@@H]1c1cnc(-c3ccc(F)cc3)nc1C2`?
Pf Dd2 growth: inactive

Results for CCc1noc(C)c1C(=O)N1CCCC(CO)(CC=C(C)C)C1 (stereo not drawn) ?
Pf Dd2 growth: inactive

What do the screens show for `Cc1ccc(NC(=O)c2nn(C)c3c2CS(=O)(=O)c2ccccc2-3)c(Cl)c1`?
Pf Dd2 growth: inactive

What do the screens show for `O=c1oc2c3c(ccc2c2ccccc12)OCN(Cc1cccc(Cl)c1)C3`?
Pf Dd2 growth: 10µM

Results for COc1ccc(OC)c(C(=O)CN2C(=O)N(c3cc(C)cc(C)c3)S(=O)(=O)c3ccccc32)c1 ?
Pf Dd2 growth: 10µM

Results for CCN(CC)c1ccc(NC(=O)Cn2c3ncccc3c(=O)n2-c2ccccc2)c(C)c1 ?
Pf Dd2 growth: inactive

Results for CN1CCCCCC(O)c2cc(C(=O)NCCCc3ccccc3)ccc21 (stereo not drawn) ?
Pf Dd2 growth: inactive

Results for Cn1cc(-c2ccc(O)c(F)c2)c2nc(COc3ccc(Cl)cc3)cn2c1=O ?
Pf Dd2 growth: 10µM

Results for COCC(=O)NC1CCC12CCN(C(=O)c1ccc3ccccc3n1)CC2 (stereo not drawn) ?
Pf Dd2 growth: inactive

Results for COc1ccc(-n2nc3n(c2=O)CCN([S+](=O)([O-])c2cccc(C(F)(F)F)c2)C3)cc1 ?
Pf Dd2 growth: inactive

How did Cc1nc(C2CC(O)C2)cc(N(C)Cc2ccc3c(c2)OCO3)n1 (stereo not drawn) do in these assays?
Pf Dd2 growth: inactive

Results for COc1ccc(-c2noc([C@@H](C)NC(C)=O)c2C(=O)O)cc1 ?
Pf Dd2 growth: inactive

Results for CC1CN(c2ccc(Cl)cc2)C(=O)CN1C(=O)CCn1cccc1 (stereo not drawn) ?
Pf Dd2 growth: inactive

How did CCCC1(CO)CCCN(Cc2nnc(-c3cccc(F)c3)o2)C1 (stereo not drawn) do in these assays?
Pf Dd2 growth: inactive

Results for Cc1ccc2c(c1)N1C(=O)OC[C@@H]1CCN(Cc1cccc(Cl)c1)C2 ?
Pf Dd2 growth: inactive

How did CCNC(=O)NC[C@H]1C[C@@H]2CCN1C[C@@H]2c1cc(-c2ccc(OC)c(OC)c2)nc(C)n1 do in these assays?
Pf Dd2 growth: inactive

Results for COc1cccc(N2CCN(C(=O)c3nn(C)c4c3CSc3ccc(C)cc3-4)CC2)c1 ?
Pf Dd2 growth: inactive

How did O=C(CN1CCCc2nc(C3CC3)ncc2C1=O)NCCc1c[nH]c2ccccc12 do in these assays?
Pf Dd2 growth: 10µM

What do the screens show for `CN(CC1CCOCC1)C(=O)Cc1cccc(Cl)c1`?
Pf Dd2 growth: inactive

What do the screens show for `O=C(Nc1ccc(F)cc1F)c1cc2ccc3cccnc3c2[nH]1`?
Pf Dd2 growth: inactive

Results for O=C(c1ccc(F)cc1)N1C[C@@H]2OCC(=O)N(Cc3ccccn3)[C@@H]2C1 ?
Pf Dd2 growth: inactive

What do the screens show for `Cc1ncoc1C(=O)N1CCC2(CCCN(CC3CCCCC3)C2=O)C1` (stereo not drawn)?
Pf Dd2 growth: inactive

What do the screens show for `NC(=O)CNC(=O)[C@@]1(O)C[C@@H](O)[C@H](O)[C@@H](NC(=O)Nc2ccc(OC(F)(F)F)cc2)C1`?
Pf Dd2 growth: inactive

What do the screens show for `COc1ccc(NC(=O)Cn2c(-c3ccccc3)nc(C)c(CCO)c2=O)cc1Cl`?
Pf Dd2 growth: inactive

What do the screens show for `CCOC(=O)c1cnn(-c2ccc(OC)cc2)c1C1CCN(C(=O)OC(C)(C)C)CC1`?
Pf Dd2 growth: 7.94µM

What do the screens show for `COc1ccc(-c2cc(N3CCN(C(=O)c4ccccc4C)CC3)n[nH]2)cc1`?
Pf Dd2 growth: inactive

How did COc1cccc(CNC(=O)[C@@H]2C[C@@H](O)CN2C2CCN(C(=O)c3ccc(OC)cc3OC)CC2)c1 do in these assays?
Pf Dd2 growth: inactive

What do the screens show for `O=C1C(N2CCN(S(=O)(=O)c3ccc(Cl)s3)CC2)CCN1Cc1cccnc1` (stereo not drawn)?
Pf Dd2 growth: inactive

What do the screens show for `O=C(NC1CCOCC1)c1ccc(OC2CCN(Cc3ccccn3)CC2)cc1`?
Pf Dd2 growth: inactive

What do the screens show for `Cc1ccc(-n2ncc(C(=O)N3CCN(c4ncccn4)CC3)c2C2CCN(C(=O)OC(C)(C)C)CC2)cc1`?
Pf Dd2 growth: inactive

How did CCOc1ccc(CN2C[C@@H]3C(=O)N(Cc4ccc5c(c4)OCO5)C(=O)[C@@H]3C2)cc1 do in these assays?
Pf Dd2 growth: inactive

What do the screens show for `CCOC(=O)N1CCC(N2CCCC(CCC(=O)Nc3ccc(OC)c(Cl)c3)C2)CC1` (stereo not drawn)?
Pf Dd2 growth: inactive

Results for c1cnc2nc(C3CCNC3)[nH]c2c1 (stereo not drawn) ?
Pf Dd2 growth: inactive
